Test results published in the supplement of paper PMC11150407.
The whole screen tested about 3,000 compounds, of which about 45 (2%) showed an effect of 50% or more. This is one part of a sample in which strong results are shown more often than they occur.

Tested on: MOLM1 and UCSD/AML1 (averaged)
Assay: cell viability relative to DMSO control (POC); higher = less growth inhibition
Conditions: 1 µM; 72 h
Description: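 Primary viability screen in the 3q26 EVI1-high AML cell lines MOLM1 and UCSD/AML1, compounds at 1 uM for 72 h. ATP CellTiter-Glo read-out given as percent viable over DMSO control (POC), averaged over duplicates. This mapping covers the TimTec NDL-3000 natural derivative library, whose compounds are identified by TimTec catalogue codes (ST...).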

Row | SMILES | cell viability
1 | CCOC(=O)C1=C(N)Oc2c(c(=O)oc3ccccc23)C1c1ccc(Br)cc1 (stereo not given) | 93%
2 | CN1C(=O)C(=Cc2ccc3c(c2)OCO3)C(=O)N(C)C1=O | 111%
3 | COCCOC(=O)c1c(C)n(Cc2ccccc2Cl)c2ccc(O)cc12 | 106%
4 | CCOC(=O)C1=C(N)Oc2c(c(=O)oc3ccccc23)C1c1ccc(Cl)cc1Cl (stereo not given) | 104%
5 | CCOC(=O)C1=C(N)Oc2c(c(=O)oc3ccccc23)C1c1cccc(Br)c1 (stereo not given) | 103%
6 | CC(=O)OC1CCC2(C)C3CCC4(C)C(CC[C@]4(OC(C)=O)C(C)OC(C)=O)C3CC[C@H]2C1 (stereo not given in full) | 109%
7 | OCC1N2CCC(CC2)C1(O)O (stereo not given) | 32.3%
8 | CCOC(=O)C1=C(N)Oc2c(c(=O)oc3ccccc23)C1c1ccc(Cl)c(Cl)c1 (stereo not given) | 37.7%
9 | O.O.OCC1CCCN2CCCCC12.[Cl][Cu][Cl] (stereo not given) | 110%
10 | Cc1ccc(C(c2c(O)c3ccccc3oc2=O)c2c(O)c3ccccc3oc2=O)cc1 | 102%
